The values that follow come from PubChem BioAssay (Tox21).

Structures are written as SMILES. Activity calls are given as the source filed them. Calls follow the shape of the full dose curve.
% is scaled to controls: 0 for no effect and ±100 for the full control effect.

This test in a line: qHTS assay to identify small molecule agonists of the sonic hedgehog signaling (Shh) pathway (AID 1259368).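 Also: NIH/3T3-derived 3T3Gli1-Luc cells carrying a stable Gli1-driven firefly luciferase reporter; nearly all actives have a fitted effect of over 15% in size.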 The conditions noted are these: NIH/3T3 Gli1-Luc reporter, luciferase, 24 h, stronger effect = higher value; series mostly up to 92.4 µM; activity change: at the top concentration. The source says:
National Center for Advancing Translational Sciences [NCATS]
NIH Chemical Genomics Center [NCGC]
U.S. Environmental Protection Agency [EPA]
National Institutes of Environmental Health Sciences [NIEHS]
National Toxicology Program [NTP]
The sonic hedgehog (Shh) pathway is essential for normal embryonic development. Dysregulation of the Shh pathway can cause severe developmental defects in organs. Therefore chemicals that interfere with the pathway are potential developmental toxicants. A cell line designated 3T3Gli1-Luc (DMB/OARSA/CFSAN/FDA, Laurel, MD), a NIH/3T3 derived clone containing stably integrated Gli1-Luc reporter is used to detect chemical interference of the Shh pathway, by changes in the expression of the firefly Luc gene under the control of the Gli1 transcriptional response element. This cell line was used to screen Tox21 libraries for identifying and prioritizing the potential developmental toxicants that interfere Shh pathway.
3T3 Gli1-Luc cells were dispensed at 2,000 per well in 5uL of culture medium into white solid bottom 1536-well plates (Greiner Bio-One, Monroe, NC) using a Multidrop Combi (Thermo Scientific, Waltham, MA) dispenser. The assay plates were incubated at 37 C and 5% CO2 for 4hr, and then 23nL of compounds dissolved in DMSO and positive control were transferred using a Pintool station (Wako, San Diego, CA). The assay plates were incubated at 37C and 5% CO2 for 24hr. For luciferase read, 4uL of Amplite Luciferase reporter gene assay reagent (AAT Bioquest, Inc. Sunnyvale, CA) was added to each well of the assay plates using Flying Reagent Dispenser (FRD, Aurora Discovery, San Diego, CA) and incubated at room temperature for 30min. The luminescence signal was measured using a ViewLux plate reader (Perkin Elmer, Shelton, CT).
On the technique in general: Quantitative high-throughput screening tests each substance at several concentrations.
As to `CCCC(=O)O[C@]1(C(=O)CO)CC[C@H]2[C@@H]3CCC4=CC(=O)CC[C@]4(C)[C@H]3[C@@H](O)C[C@@]21C`, the “activity change” value is 0.153% [at 42.5 µM] (inactive). Same read-out and setting: then `COC(=O)CC(C)=O`, with -1.43% (inactive); and `c1ccc([C@H]2CN3CCSC3=N2)cc1`, with 0.0567% [at 42.5 µM] (inactive); and `COC(=O)c1ccc(C)cc1C1=NC(C)(C(C)C)C(=O)N1` (stereo not given), with -0.176% (inactive). Same read-out and setting: as for `CCOC(=O)C(=O)OCC`, the figure is 0.192% (inactive).

Turning to `N[C@H]1CN(c2c(F)cc3c(=O)c(C(=O)O)cn(C4C[C@H]4F)c3c2Cl)CC12CC2` (stereo not given in full), the “activity change” value was 0.11% [at 42.5 µM] (inactive).

Turning to `OCCOc1ccc(OCCO)cc1`, the “activity change” value is 0.268% (inactive). Same read-out and setting: as for `O=C(O)COc1nn(Cc2ccccc2)c2ccccc12`, the figure is 0.188% [at 42.5 µM] (inactive); as for `NS(=O)(=O)c1cc(C(=O)O)cc(N2CCCC2)c1Oc1ccccc1`, 0.214% [at 42.5 µM] (inactive). Still for that read-out and setting: then `CCn1ccnc1CC1COc2ccccc2O1` (stereo not given), with 0.567% [at 42.5 µM] (inactive); and `CC(C)(C)NCCNC(C)(C)C`, with 2.11% (inactive); and `CCOC(=O)c1cccc(N)c1`, with -0.256% [at 42.5 µM] (inactive).

For the molecule `CN(C)CCCNCCCN(C)C`, the “activity change” value was -0.659% (inactive). On the same count and under the same terms, then `CC(C)NC(=O)NC(C)C`, with 0.408% (inactive).

Consider `COc1ccc2c(c1)CCCC2=O`, for which the “activity change” value was -0.0906% [at 42.5 µM] (inactive). For `O=C1CCCCCCCCCCCN1`, the call was inactive. With `CCN1CCC[C@H]1CNC(=O)c1c(O)c(Cl)cc(Cl)c1OC`, the “activity change” value is -0.175% [at 42.5 µM] (inactive). Still for that read-out and setting: as for `Cc1cccc(C)c1NC(=O)C(C)N` (stereo not given), the figure is 2.13% [at 42.5 µM] (inactive). Still for that read-out and setting: as for `NC(=O)c1ccc([N+](=O)[O-])cc1`, the figure is 0.482% (inactive); as for `NS(=O)(=O)c1cc(C(=O)NN2C[C@H]3[C@H]4CCC(C4)[C@H]3C2)ccc1Cl`, 0.102% [at 42.5 µM] (inactive). Same read-out and setting: then `C=COCC1CCC(CO)CC1` (stereo not given), with 0.435% (inactive); and `CC(NC(CCc1ccccc1)C(=O)O)C(=O)N1C(=O)N(C)CC1C(=O)O` (stereo not given), with -0.0347% [at 42.5 µM] (inactive); and `CCCCC/C=C\CCC=O`, with -0.819% (inactive).

Regarding `COC(=O)CCSCCC(=O)OC`, the “activity change” value is 0.535% (inactive). On to `OC[C@]1(O)OC[C@@H](O)[C@H](O)[C@@H]1O`, for which the molecule was called inactive.

With `c1ccc(CC2=NCCN2)cc1`, the “activity change” value is -1.5% [at 42.5 µM] (inactive). On the same count and under the same terms, then `CC(=O)N(CC(O)CO)c1c(I)c(C(=O)NCCO)c(I)c(C(=O)NCC(O)CO)c1I` (stereo not given), with 0.102% [at 42.5 µM] (inactive); and `Nc1cc(=O)[nH]c(N)n1`, with 0.122% [at 42.5 µM] (inactive). In the case of `COC(C)(C)CCCC(C)CC=O` (stereo not given), the “activity change” value is 0.042% (inactive).

For `CCOC(=O)c1c(C)n(C)c2ccc(O)cc12`, the “activity change” value was -0.416% [at 42.5 µM] (inactive). On the same count and under the same terms, then `CCC(=O)OC(C)c1ccccc1` (stereo not given), with 0.37% (inactive); and `CC(=O)CC(C)C`, with 0.559% (inactive). For `CC(=O)OC/C=C(\C)CC/C=C(\C)CCC=C(C)C`, the molecule was called inactive.

As to `Nc1nc2c(ncn2COC(CO)CO)c(=O)[nH]1`, the “activity change” value is 0.287% [at 42.5 µM] (inactive). The same measure, in the same setting: then `Cc1ccc(C#N)cc1`, with 0.723% (inactive); and `CC(C)c1cc2c(cc1S(=O)(=O)O)[C@@]1(C)CCC[C@@](C)(C(=O)O)[C@@H]1CC2`, with 0.0923% [at 42.5 µM] (inactive).

For `CCCCCOC(=O)CCCCC`, the “activity change” value was 0.321% (inactive). Same read-out and setting: then `C=CCOCC(CC)(CO)COCC=C`, with -1.9% (inactive); and `C[C@H]1C[C@@H](O)CC(C)(C)C1`, with -0.518% (inactive).

As for `CC(=O)CC(C)(C)C1CCCCC1`, the “activity change” value was -0.405% (inactive).
